As usually defined, the inhibition is the relative decrease from the control value, in per cent.

In all, about 97,000 compounds went through this assay and about 140 (0.14%) were called active. Many of the other results were omitted from the sample, so actives are more common in it than they were. A number with no mark means an inactive call.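 The calls were made as follows: active = inhibition above the screen-wide mean inhibition plus 3 SD (cut at about 15% in these data); inactive = the rest.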

The values below come from PubChem BioAssay AID720 (The Scripps Research Institute Molecular Screening Center, 2007).

The target in this assay is Ephrin type-B receptor 4 (Homo sapiens) (UniProt P54760). Description: blockers of EphB4 ligand binding – biochemical, TNYL-RAW peptide probe, fluorescence polarization, primary screen (AID 720).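 Also: 0% = DMSO wells and 100% = excess unlabeled TNYL-RAW peptide.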 Conditions: EphB4 LBD / TNYL-RAW-Alexa532 peptide, at 7 µM, hits give high values. (In fluorescence polarisation assays a small probe gives low polarisation when free and higher when bound to something large.)
Chain of Ephrin type-B receptor 4 (Homo sapiens) (P54760 whole entry, looked up, the tested form may be a part): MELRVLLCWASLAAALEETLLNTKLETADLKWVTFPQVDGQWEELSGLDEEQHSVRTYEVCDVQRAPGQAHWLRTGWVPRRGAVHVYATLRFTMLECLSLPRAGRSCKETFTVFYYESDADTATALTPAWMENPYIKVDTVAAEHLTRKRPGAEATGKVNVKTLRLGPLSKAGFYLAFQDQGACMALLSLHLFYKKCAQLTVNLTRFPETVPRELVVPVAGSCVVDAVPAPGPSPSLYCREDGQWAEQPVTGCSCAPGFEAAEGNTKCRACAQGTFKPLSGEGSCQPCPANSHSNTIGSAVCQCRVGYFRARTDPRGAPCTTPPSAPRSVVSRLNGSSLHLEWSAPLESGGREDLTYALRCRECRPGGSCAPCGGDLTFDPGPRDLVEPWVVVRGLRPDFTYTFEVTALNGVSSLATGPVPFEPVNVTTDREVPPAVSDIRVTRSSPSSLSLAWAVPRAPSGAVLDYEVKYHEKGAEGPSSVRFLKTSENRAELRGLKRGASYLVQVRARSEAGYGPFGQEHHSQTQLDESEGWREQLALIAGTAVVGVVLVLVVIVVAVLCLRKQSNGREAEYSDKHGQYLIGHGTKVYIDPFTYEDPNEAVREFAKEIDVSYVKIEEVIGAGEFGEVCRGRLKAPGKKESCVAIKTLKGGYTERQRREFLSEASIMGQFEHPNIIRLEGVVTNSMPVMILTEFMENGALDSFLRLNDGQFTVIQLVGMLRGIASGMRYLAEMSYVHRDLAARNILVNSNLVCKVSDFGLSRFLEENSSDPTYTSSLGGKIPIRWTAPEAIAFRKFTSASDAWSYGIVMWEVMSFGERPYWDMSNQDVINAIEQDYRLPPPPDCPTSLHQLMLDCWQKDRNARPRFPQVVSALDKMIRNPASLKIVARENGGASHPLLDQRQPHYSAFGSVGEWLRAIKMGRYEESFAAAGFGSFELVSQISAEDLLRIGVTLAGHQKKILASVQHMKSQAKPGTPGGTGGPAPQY
For the compound `Nc1nc(C23CC4CC(CC(C4)C2)C3)cs1`, the inhibition was -1.67%. As for `O=C(COC(=O)c1ccccc1NC(=O)c1ccco1)Nc1ccc2c(c1)OC(F)(F)O2`, the inhibition was -1.26%. Regarding `CN(C)CCNC(=O)Nc1cccc(Cl)c1Cl`, the inhibition was -7%.

For `Cc1ccc(SCC(=O)NC(=O)NCc2ccco2)c(C)c1`, the inhibition was -1.3%. Regarding `Clc1ccc(COn2c(-c3ccc(Cl)cc3Cl)nc3ncccc32)cc1`, the inhibition was 1.17%. For `CSc1cc(C)n(-c2ccccc2C)c(=S)c1C(C)=O`, the inhibition is -5.85%. On to `CC1=NN(C(C)C)C(=O)C1`, for which the inhibition was -0.74%. On to `Cn1c2ccccc2n2c(=O)c(=O)n(CC(=O)c3ccc(F)cc3)nc12`, for which the inhibition is 0.04%. `Cc1ccc(/C=N\n2c(-c3ccccc3)n[nH]c2=S)s1`: the inhibition is -7.78%.

Consider `O=C(CN1CCN(c2ccc(Cl)cc2)CC1)N1CCCC1`, for which the inhibition was 4.82%. For `CCOC(=O)C1=C(c2ccccc2)N=C2SCC(=O)N2C1c1ccc(O)c(OC)c1` (centres undefined), the inhibition is 2.71%. Under `Oc1ccccc1/C=N/n1c(-c2cccs2)n[nH]c1=S` stands 15.8% (active); under `O=C(Cn1ccc([N+](=O)[O-])n1)NCc1cccs1`, -8.7%. As to `COc1ccc(CCNC(=O)COC(=O)c2ccc[nH]c2=O)cc1`, the inhibition was -5.04%. As to `CCOc1ccc(NC(=O)CN(C)CC(=O)Nc2cccc(Cl)c2C)cc1OCC`, the inhibition was -10.2%. `CCCCCCC12CCC(C(=O)O)(CC1)CC2`: the inhibition was -4.95%. For the compound `CCCOC(=O)c1[nH]c2c(c1C)C(=O)CC(c1cccs1)C2` (centres undefined), the inhibition was 3.13%. The figure for `CCOC(=O)C1=C(CN2CCc3ccccc32)NC(=O)NC1c1cc(C)ccc1C` (centres undefined) is -2.91%. As for `O=C(Nc1cccc2ccccc12)N1CCN(Cc2ccc3c(c2)OCO3)CC1`, the inhibition is 0.42%. Regarding `O=C(ON=C1CCN(S(=O)(=O)c2ccccc2)CC1)c1ccc(Cl)cc1`, the inhibition was -2.79%.

Take `C=C(C)CNC(=S)/N=c1\scc(C)n1CC`: the inhibition was -8.88%. `c1ccc(-c2nc(NCc3ccco3)c3ccccc3n2)cc1`: the inhibition was 4.23%. The figure for `COc1ccc(C2=NO[C@@H]3C(=O)N(Cc4ccccc4)C(=O)[C@H]23)cc1OC` is 7.58%; for `COc1ccc(CNC(=O)CCn2cccc2)cc1` it is -2.06%. The figure for `Oc1ccc(CNc2ccccc2O)cc1` is -12.7%; for `Cc1cccc(N2CCN(C(=O)CN(C)S(=O)(=O)c3ccc4c(c3)CCC(=O)N4)CC2)c1C` it is 3.05%; for `N/C(=N\OC(=O)c1cc(-c2ccccc2)nc2ccccc12)c1ccncc1` it is -5.76%. Consider `O=C(COC(=O)c1ccc(S(=O)(=O)N2CCc3ccccc3C2)cc1)NC(=O)NCc1ccco1`, for which the inhibition was 3.64%.

For the compound `CCCCOc1ccc(CSC(=N)N)cc1[N+](=O)[O-]`, the inhibition is -6.89%. Consider `CCOc1cc(N2CCOCC2)c(OCC)cc1NC(=O)COC(=O)[C@H](Cc1c[nH]c2ccccc12)NC(C)=O`, for which the inhibition was 5.55%.

As to `CCOc1cc(N2CCOCC2)c(OCC)cc1NC(=O)COc1cccc2cccnc12`, the inhibition is 17.3% (active). Under `CCn1cc(C(=O)N/N=C(/C)c2ccc(F)cc2)c(=O)c2cc(F)c(N3CCCC3)cc21` stands 5.77%. For `CCOC(=O)c1ccc2c(c1)nc(C)n2CC`, the inhibition is -0.83%.

Take `CC(C)CNC(=S)NNC(=O)c1nn(C)cc1Cl`: the inhibition was 7.68%.

In the case of `O=C(N/N=C/c1ccc(O)cc1)/C(=C/c1ccc([N+](=O)[O-])cc1)NC(=O)c1ccccc1`, the inhibition is -1.89%. For `O=S(=O)(NN=C1CCCCCCC1)c1ccc(Br)cc1`, the inhibition is 5.67%. For the compound `O=C(Nc1ccccc1[N+](=O)[O-])C1C(c2ccccc2)=C1c1ccccc1`, the inhibition is 2.26%. The figure for `O=C(C1=C(O)C(=O)N(Cc2ccccc2)C1c1ccco1)c1ccco1` (centres undefined) is -8.37%; for `CC(C)NC(=O)CSc1ccccc1C(=O)NCc1ccc2c(c1)OCO2` it is 2.19%. As for `COc1cccc(C(=O)NNC(=O)c2ccccc2Br)c1`, the inhibition was -7.4%.

Turning to `Cc1ccc(NC2(C#N)C(=O)Nc3ccccc32)cc1` (centres undefined), the inhibition is 0.9%.

`COC(=O)c1ccc(CSc2ccc3nnc(-c4ccccc4)n3n2)o1`: the inhibition is -1.52%. For the compound `Cc1ccc2c(c1)-c1c(ssc1=S)C(C)(C)N2C(=O)CN1C(=O)c2ccccc2C1=O`, the inhibition is 10.6%. The figure for `ONC(=Nc1ccc(Cl)cc1)c1ccccc1Cl` is -1.3%; for `COc1ccc(/C=C(/NC(=O)c2ccc(C)cc2)c2nc3ccccc3[nH]2)cc1OC` it is -1.55%. Consider `Cc1cccc(C)c1N1CCN(S(=O)(=O)N2CCOCC2)CC1`, for which the inhibition was 3.9%.

For `c1ccc(-n2nc3ccccc3n2)cc1`, the inhibition is 1.16%. Under `CN(C)/C=C(/C(=O)c1ccc(Cl)cc1)S(=O)(=O)c1ccccc1` stands -11.6%; under `CCOCc1nnc(NC(=O)CSc2ccc(C)cc2)s1`, 1.51%. For `COC(=O)Nc1sc2nc(C)cc(C)c2c1-n1cccc1`, the inhibition is -5.41%.

In the case of `CCC(=O)Nc1ccc(C(=O)Nc2cc(C)on2)cc1`, the inhibition was 3.48%. As for `CCOC(=O)c1cnc(SCC(=O)Nc2cccc(OC)c2)nc1N`, the inhibition is 9.83%. The figure for `CC1CCC2(CC1)NC(=O)N(CC(=O)c1cccn1C)C2=O` (centres undefined) is 4.98%; for `OC(COCCC12CC3CC(CC(C3)C1)C2)CN1CCCCC1` (centres undefined) it is 2.92%; for `CCCCNC(=S)NNC(=O)c1cc(C)on1` it is -0.6%.

On to `O=C(NCCCCc1ccccc1)C1CC(c2ccc([N+](=O)[O-])cc2)=NO1` (centres undefined), for which the inhibition is 1.72%. Take `CC1=CC(C)(C)Nc2ccc(OC(=O)C(Cc3ccccc3)N3C(=O)C4CCCCC4C3=O)cc21` (centres undefined): the inhibition is -0.93%.

As to `O=C(NCc1ccccc1Cl)c1csc2c1CCCCC2`, the inhibition was 2.57%. `COCCn1c(=S)[nH]c2cc(C(=O)NCCc3ccc(OC)c(OC)c3)ccc2c1=O`: the inhibition is -6.01%. For the compound `COc1ccc(NC(=O)NC2CC3CCCC(C2)N3Cc2ccccc2)cc1` (centres undefined), the inhibition is -5.24%. On to `CCc1cccc2c(C=C(C#N)C#N)cn(CC(=O)N3CCCCC3)c12`, for which the inhibition was -0.37%. On to `CNC(=O)CN1C(=O)c2ccccc2S1(=O)=O`, for which the inhibition is -4.4%. For the compound `CCOC(=O)c1c(NC(=O)CCCN2CCOCC2)sc2c1CC(C)(C)OC2`, the inhibition was 7.6%.

As to `CCCCNC(=O)CSc1nc2ccc(NC(=O)CSc3nnc(COc4ccccc4C)n3C)cc2s1`, the inhibition is -4.14%. With `Cc1cc(Nc2ccccc2)nc(N)n1`, the inhibition is -7.64%.

Consider `C=CCN1C(=O)C(Cc2cccc(Cl)c2)S/C1=N/N=C/c1ccco1` (centres undefined), for which the inhibition was 2.87%. As to `O=C(c1ccccc1Oc1ccccc1)N1CCN(c2ccc(F)cc2)CC1`, the inhibition was 1.29%.

On to `CCCc1noc2c1/C(=N\O)CCC2`, for which the inhibition was 7.69%.

As for `O=C(CNC(=O)c1cc2c(s1)CCC2)Nc1ccccc1Br`, the inhibition was -5.12%. Under `CCCCNC(=O)CSc1nc2n[nH]c(C)c2c(=N)n1-c1cccc(Cl)c1C` stands 6.52%; under `COc1ccc(-c2noc(-c3ccc(C)cc3)n2)cc1`, -4.98%. `CC(=O)Oc1ccc(NC(=O)CCC2CCCCC2)c(C(=O)O)c1`: the inhibition is 4.49%.

As for `CCOc1cc2[nH]c(=O)n(CCC(=O)NCc3ccc(OC)cc3)c(=O)c2cc1OCC`, the inhibition was 7.75%.

As to `CCOc1ccc(NC(=O)CCS(=O)(=O)c2ccc3c(c2)CCCN3C(=O)CC)cc1`, the inhibition is 8.53%. As for `Oc1ccc(/C=N/NC2=NCCCCC2)c(O)c1`, the inhibition was 2.04%. Turning to `C=CCc1ccc(OCCOc2cccc(/C=N/n3cnnc3)c2)c(OC)c1`, the inhibition is -1.42%. Take `O=[N+]([O-])c1ccc(N2CCN(S(=O)(=O)c3ccc4ccccc4c3)CC2)cc1NCc1ccco1`: the inhibition is 0.12%. Consider `CCN(CC)C(=O)CN(c1cccc(OC)c1)S(=O)(=O)c1ccc(C)cc1`, for which the inhibition was -6.83%. The figure for `CN(C)c1nc2n(c(=O)n1)CCO2` is 17.6% (active). For the compound `Cc1ccc(N2C(=O)CC(Sc3ncn[nH]3)C2=O)cc1` (centres undefined), the inhibition was 0.58%. On to `Cn1c(CO)cnc1SCc1ccccc1`, for which the inhibition was 3.71%. With `COc1ccc(N(CC(=O)NC2CCCCC2)C(=O)CNC(=O)c2ccco2)c(OC)c1`, the inhibition is 0.8%.

As to `C=CCOc1c2ccc(C(=O)N(CC)c3ccc(OC)cc3)cc2nn1C`, the inhibition is 0.66%. As to `CC(C)Oc1ccc(Oc2ccc(C(F)(F)F)cn2)cc1`, the inhibition was -4.38%.
